# Records with an inconclusive call do not appear. The source made the active and inactive calls. The calls were made as follows, unless noted: active = hit-call score of the fitted dose curve at least 0.9, where 1 is the maximum; inconclusive = response in the unintended direction; inactive = score below 0.9.
# Tests used:
# [1] = target: human RAR-related Orphan Receptor beta (RORb), RORB (gene 6096) (UniProt Q92753); experiment: ATG_RORb_TRANS: Attagene TRANS-FACTORIAL HepG2 Assay for human RAR-related Orphan Receptor beta (RORb) (AID 2283010)
# Procedure, shortened: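 Read-out is reporter mRNA induction, quantified by RT-PCR with fluorescent capillary electrophoresis, 24 h post-dose in transiently transfected HepG2 expressing exogenous NR-Gal4 chimera. Activity fitted upward versus DMSO.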
# [2] = target: human RAR-related Orphan Receptor gamma (RORg), RORC (gene 6097) (UniProt P51449); experiment: ATG_RORg_TRANS: Attagene TRANS-FACTORIAL HepG2 Assay for human RAR-related Orphan Receptor gamma (RORg) (AID 2283011)
# Procedure, shortened: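 HepG2 cells transiently transfected with GAL4-UAS reporter units and chimeric RORg-Gal4 construct; after 24 h chemical exposure, reporter mRNA measured by RT-PCR with fluorescent capillary electrophoresis, gain of signal fitted against DMSO.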
# [3] = target: Retinoic acid receptor RXR-alpha (Homo sapiens) (UniProt P19793); experiment: ATG_RXRa_TRANS: Attagene TRANS-FACTORIAL HepG2 Assay for human Retinoid X Receptor alpha (RXRa) (AID 2283012)
# Procedure, shortened: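 TRANS format reporting activity of exogenous RXRa-Gal4 chimera in transiently transfected HepG2, 24 h exposure. Reporter transcripts quantified by RT-PCR with capillary electrophoresis, with gain of signal scored relative to DMSO.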
# [4] = target: human Retinoid X Receptor beta (RXRb), RXRB (gene 6257) (UniProt P28702); experiment: ATG_RXRb_TRANS: Attagene TRANS-FACTORIAL HepG2 Assay for human Retinoid X Receptor beta (RXRb) (AID 2283013)
# Procedure, shortened: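 Readout is reporter transcript induction after 24 h dosing. It is measured by RT-PCR of total RNA followed by fluorescent capillary electrophoresis. HepG2 liver cells carry transfected multiple reporter units driven by an exogenous RXRb-Gal4 fusion; activity is relative to DMSO.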
# [5] = target: human Thyroid Receptor alpha (THRa1), THRA (gene 7067) (UniProt P10827); experiment: ATG_THRa1_TRANS: Attagene TRANS-FACTORIAL HepG2 Assay for human Thyroid Receptor alpha (THRa1) (AID 2283014)
# Procedure, shortened: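 HepG2 cells transiently transfected with chimeric NR-Gal4 and GAL4-UAS reporter units, dosed 24 h. Reporter mRNA quantified by RT-PCR, fluorescent labeling, HpaI digestion and capillary electrophoresis; gain-of-signal fit versus DMSO.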
# [6] = read-out: E-selectin (Homo sapiens) (UniProt P16581); experiment: BSK_3C_Eselectin: BioMAP Diversity Plus: 3C Assay for Eselectin Biomarker Activity (AID 2283015; active = hit-call score of the fitted dose curve at least 0.9, where 1 is the maximum; inactive = score below 0.9;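 also: cell surface E-selectin protein quantified by ELISA 24 h after dosing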); settings: primary human endothelial cells (HUVEC); actives raise or lower the signal
# Procedure, shortened: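 Primary human umbilical vein endothelial cells (3C system), read 24 h after compound addition; E-selectin measured by ELISA. Bidirectional curve fitting against DMSO baseline; cytotoxicity by parallel SRB total-protein staining.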
# [7] = read-out: Interleukin-1 alpha (IL1a), IL1A (gene 3552); experiment: BSK_BE3C_IL1a: BioMAP Diversity Plus: BE3C Assay for Interleukin-1 alpha (IL1a) Biomarker Activity (AID 2283016; active = hit-call score of the fitted dose curve at least 0.9, where 1 is the maximum; inactive = score below 0.9); settings: primary human bronchial epithelial cells; actives raise or lower the signal
# Procedure, shortened: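 IL-1a measured by ELISA after 24 h treatment of human primary bronchial epithelial cells, with gain or loss of signal fitted versus DMSO. Parallel cultures stained with SRB gauge overt cytotoxicity.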
# [8] = read-out: Monocyte Chemoattractant Protein-1 (MCP1), CCL2 (gene 6347); experiment: BSK_3C_MCP1: BioMAP Diversity Plus: 3C Assay for Monocyte Chemoattractant Protein-1 (MCP1) Biomarker Activity (AID 2283017; active = hit-call score of the fitted dose curve at least 0.9, where 1 is the maximum; inactive = score below 0.9); settings: primary human endothelial cells (HUVEC); actives raise or lower the signal
# Procedure, shortened: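 Human umbilical vein endothelial cells (3C system) exposed to chemicals for 24 h; MCP-1 quantified by ELISA against the DMSO baseline with bidirectional fitting, and parallel SRB staining used to assess cytotoxicity.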
# [9] = read-out: Monocyte Chemoattractant Protein-1 (MCP1), CCL2 (gene 6347); experiment: BSK_4H_MCP1: BioMAP Diversity Plus: 4H Assay for Monocyte Chemoattractant Protein-1 (MCP1) Biomarker Activity (AID 2283018; active = hit-call score of the fitted dose curve at least 0.9, where 1 is the maximum; inactive = score below 0.9); settings: primary human endothelial cells (HUVEC); actives raise or lower the signal
# Procedure, shortened: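 ELISA of MCP-1 (CCL2) 24 h after chemical dosing of HUVEC in the BioMAP 4H system. Gain or loss versus DMSO fitted; parallel SRB staining (560 nm) tracked overt cytotoxicity.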
# [10] = read-out: Human Leukocyte Antigen - DR isotype (HLADR), HLA-DRA (gene 3122); experiment: BSK_3C_HLADR: BioMAP Diversity Plus: 3C Assay for Human Leukocyte Antigen - DR isotype (HLADR) Biomarker Activity (AID 2283019; active = hit-call score of the fitted dose curve at least 0.9, where 1 is the maximum; inactive = score below 0.9); settings: primary human endothelial cells (HUVEC); actives raise or lower the signal
# Procedure, shortened: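 HUVEC monoculture, HLA-DR measured by ELISA 24 h after chemical dosing. Fitted bidirectionally against DMSO baseline; parallel SRB staining assessed cytotoxicity, with 3C proliferation read by SRB at 48 h.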
# [11] = read-out: Interleukin-8 (IL8), CXCL8 (gene 3576); experiment: BSK_3C_IL8: BioMAP Diversity Plus: 3C Assay for Interleukin-8 (IL8) Biomarker Activity (AID 2283020; active = hit-call score of the fitted dose curve at least 0.9, where 1 is the maximum; inactive = score below 0.9); settings: primary human endothelial cells (HUVEC); actives raise or lower the signal
# Procedure, shortened: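 IL-8 was measured by ELISA in HUVEC cultures 24 h after chemical dosing, with gain or loss of signal fitted relative to DMSO. Parallel SRB total-protein staining tracked overt cytotoxicity.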
# [12] = read-out: Monokine induced gamma interferon (MIG), CXCL9 (gene 4283); experiment: BSK_3C_MIG: BioMAP Diversity Plus: 3C Assay for Monokine induced gamma interferon (MIG) Biomarker Activity (AID 2283021; active = hit-call score of the fitted dose curve at least 0.9, where 1 is the maximum; inactive = score below 0.9); settings: primary human endothelial cells (HUVEC); actives raise or lower the signal
# Procedure, shortened: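 ELISA measurement of MIG in human umbilical vein endothelial cells 24 h after treatment. Cytotoxicity tracked by SRB staining in parallel cultures; gain or loss of signal fitted relative to DMSO.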
# [13] = target: human Vitamin D Receptor (VDR), VDR (gene 7421) (UniProt P11473); experiment: ATG_VDR_TRANS: Attagene TRANS-FACTORIAL HepG2 Assay for human Vitamin D Receptor (VDR) (AID 2283022)
# Procedure, shortened: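 HepG2 cells were transiently transfected with GAL4-UAS reporter units and a chimeric VDR-Gal4 construct, then dosed for 24 hours. Reporter mRNA was quantified by RT-PCR, fluorescent labeling, HpaI digestion and capillary electrophoresis; gain of signal analysed vs DMSO.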
# [14] = BSK_3C_SRB: Viability Assessment in the BioMAP Diversity Plus: 3C Assay (AID 2283023; active = hit-call score of the fitted dose curve at least 0.9, where 1 is the maximum; inactive = score below 0.9;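 also: fitted both ways against DMSO so a hit may be signal rise or drop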); settings: primary human endothelial cells (HUVEC)
# Procedure, shortened: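 Human umbilical vein endothelial cells in the 3C system, treated 24 h. Total protein measured by 0.1% sulforhodamine B staining after 10% TCA fixation, read at 560 nm; bidirectional fit versus DMSO.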
# [15] = read-out: Matrix Metallopeptidase 1 (MMP1), MMP1 (gene 4312); experiment: BSK_BE3C_MMP1: BioMAP Diversity Plus: BE3C Assay for Matrix Metallopeptidase 1 (MMP1) Biomarker Activity (AID 2283024; active = hit-call score of the fitted dose curve at least 0.9, where 1 is the maximum; inactive = score below 0.9); settings: primary human bronchial epithelial cells; actives raise or lower the signal
# Procedure, shortened: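 ELISA measurement of MMP-1 after 24 h compound exposure of primary human bronchial epithelial cells. Changes in either direction fitted relative to DMSO; parallel SRB staining checked overt cytotoxicity.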
# [16] = BSK_3C_Vis: BioMAP Diversity Plus: 3C Assay for Morphology Visualization (AID 2283025; active = hit-call score of the fitted dose curve at least 0.9, where 1 is the maximum; inactive = score below 0.9;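 also: light microscopy image of cell morphology used as background control; fitted both ways so gain or loss versus DMSO counts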); settings: primary human endothelial cells (HUVEC)
# Procedure, shortened: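 Light-microscopy visualization of HUVEC cultures at 24 h post-treatment, with DMSO as baseline for bidirectional fitting.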
# [17] = read-out: Pselectin, SELP (gene 6403); experiment: BSK_4H_Pselectin: BioMAP Diversity Plus: 4H Assay for Pselectin Biomarker Activity (AID 2283026; active = hit-call score of the fitted dose curve at least 0.9, where 1 is the maximum; inactive = score below 0.9); settings: primary human endothelial cells (HUVEC); actives raise or lower the signal
# Procedure, shortened: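 ELISA of surface P-selectin on HUVEC, 24 h after dosing, with parallel SRB staining (0.1% after 10% TCA fixation, 560 nm) for overt cytotoxicity. Activity fitted in both directions relative to DMSO.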
# [18] = BSK_4H_SRB: Viability Assessment in the BioMAP Diversity Plus: 4H Assay (AID 2283027; active = hit-call score of the fitted dose curve at least 0.9, where 1 is the maximum; inactive = score below 0.9;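 also: cells exposed to compound for 24 h before staining; curves fitted both ways versus DMSO so AC50 may be loss or gain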); settings: primary human endothelial cells (HUVEC)
# Procedure, shortened: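 Cytotoxicity read-out in primary human endothelial cells: after 24 h compound exposure, cells were TCA-fixed (10%), stained with 0.1% SRB and absorbance taken at 560 nm. Values fitted in both directions relative to DMSO.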
# [19] = BSK_BE3C_SRB: Viability Assessment in the BioMAP Diversity Plus: BE3C Assay (AID 2283028; active = hit-call score of the fitted dose curve at least 0.9, where 1 is the maximum; inactive = score below 0.9); settings: primary human bronchial epithelial cells
# Procedure, shortened: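 Human bronchial epithelial primary cells in confluent culture, 24 h after chemical dosing; total protein by 0.1% SRB staining after 10% TCA fixation, read at 560 nm. Bidirectional fitting versus DMSO baseline.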
# [20] = read-out: Thrombomodulin, THBD (gene 7056); experiment: BSK_3C_Thrombomodulin: BioMAP Diversity Plus: 3C Assay for Thrombomodulin Biomarker Activity (AID 2283029; active = hit-call score of the fitted dose curve at least 0.9, where 1 is the maximum; inactive = score below 0.9); settings: primary human endothelial cells (HUVEC); actives raise or lower the signal
# Procedure, shortened: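 ELISA measurement of thrombomodulin on HUVEC surface 24 h after chemical dosing; activity fitted in both directions relative to DMSO vehicle.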
# Chain of human RAR-related Orphan Receptor gamma (RORg), RORC (gene 6097) (P51449 whole entry, looked up, the tested form may be a part): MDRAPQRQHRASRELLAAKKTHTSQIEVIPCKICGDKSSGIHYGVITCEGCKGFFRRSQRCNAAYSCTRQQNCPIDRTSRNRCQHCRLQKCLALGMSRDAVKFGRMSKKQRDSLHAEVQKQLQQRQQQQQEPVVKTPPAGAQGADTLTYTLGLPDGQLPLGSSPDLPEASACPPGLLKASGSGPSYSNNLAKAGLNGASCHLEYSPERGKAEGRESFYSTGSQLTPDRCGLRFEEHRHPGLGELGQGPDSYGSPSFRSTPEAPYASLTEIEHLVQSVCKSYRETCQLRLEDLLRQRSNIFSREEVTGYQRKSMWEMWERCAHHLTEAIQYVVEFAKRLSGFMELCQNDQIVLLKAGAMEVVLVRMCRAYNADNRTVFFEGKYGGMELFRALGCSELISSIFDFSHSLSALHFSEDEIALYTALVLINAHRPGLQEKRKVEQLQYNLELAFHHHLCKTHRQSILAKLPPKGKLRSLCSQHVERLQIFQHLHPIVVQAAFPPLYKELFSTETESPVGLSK
# Chain of human RAR-related Orphan Receptor beta (RORb), RORB (gene 6096) (Q92753 whole entry, looked up, the tested form may be a part): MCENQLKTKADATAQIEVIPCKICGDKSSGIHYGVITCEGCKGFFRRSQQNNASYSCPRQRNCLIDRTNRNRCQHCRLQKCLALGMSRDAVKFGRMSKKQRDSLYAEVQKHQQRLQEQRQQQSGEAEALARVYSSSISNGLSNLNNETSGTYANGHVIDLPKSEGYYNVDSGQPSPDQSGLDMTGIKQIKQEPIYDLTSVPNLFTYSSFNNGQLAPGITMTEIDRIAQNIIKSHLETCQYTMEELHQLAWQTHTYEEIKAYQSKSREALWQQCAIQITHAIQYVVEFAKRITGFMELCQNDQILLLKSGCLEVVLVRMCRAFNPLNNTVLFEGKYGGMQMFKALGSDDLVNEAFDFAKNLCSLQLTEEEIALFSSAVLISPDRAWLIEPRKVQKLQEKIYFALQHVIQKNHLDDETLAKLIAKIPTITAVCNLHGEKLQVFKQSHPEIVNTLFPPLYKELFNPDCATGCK
# Chain of Retinoic acid receptor RXR-alpha (Homo sapiens) (P19793 whole entry, looked up, the tested form may be a part): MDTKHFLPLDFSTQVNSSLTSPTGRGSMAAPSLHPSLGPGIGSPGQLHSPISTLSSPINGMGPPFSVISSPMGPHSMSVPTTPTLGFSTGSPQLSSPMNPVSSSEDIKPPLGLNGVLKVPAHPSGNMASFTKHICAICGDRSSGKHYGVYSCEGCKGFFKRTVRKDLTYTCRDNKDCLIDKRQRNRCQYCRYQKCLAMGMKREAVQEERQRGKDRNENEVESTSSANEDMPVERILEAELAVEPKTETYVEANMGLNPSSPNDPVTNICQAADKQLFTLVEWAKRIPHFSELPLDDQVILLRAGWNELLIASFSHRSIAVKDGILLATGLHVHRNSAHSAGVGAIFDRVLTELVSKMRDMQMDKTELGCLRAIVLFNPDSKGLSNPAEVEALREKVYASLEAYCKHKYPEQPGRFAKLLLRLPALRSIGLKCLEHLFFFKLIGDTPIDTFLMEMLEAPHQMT
# Chain of human Retinoid X Receptor beta (RXRb), RXRB (gene 6257) (P28702 whole entry, looked up, the tested form may be a part): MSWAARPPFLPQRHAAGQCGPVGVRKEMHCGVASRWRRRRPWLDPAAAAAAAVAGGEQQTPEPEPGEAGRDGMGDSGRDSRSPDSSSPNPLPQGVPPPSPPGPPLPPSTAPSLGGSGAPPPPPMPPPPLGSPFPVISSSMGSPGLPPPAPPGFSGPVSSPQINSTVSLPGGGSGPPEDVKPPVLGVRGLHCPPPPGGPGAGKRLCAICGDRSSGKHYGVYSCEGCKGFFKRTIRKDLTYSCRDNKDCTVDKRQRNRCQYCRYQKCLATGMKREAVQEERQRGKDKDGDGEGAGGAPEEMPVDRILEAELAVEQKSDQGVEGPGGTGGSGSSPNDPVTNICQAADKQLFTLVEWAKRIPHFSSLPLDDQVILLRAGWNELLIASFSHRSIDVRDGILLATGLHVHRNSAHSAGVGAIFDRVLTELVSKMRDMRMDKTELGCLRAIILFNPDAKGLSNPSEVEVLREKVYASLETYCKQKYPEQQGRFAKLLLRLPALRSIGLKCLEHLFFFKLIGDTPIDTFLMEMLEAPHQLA
# Chain of human Vitamin D Receptor (VDR), VDR (gene 7421) (P11473 whole entry, looked up, the tested form may be a part): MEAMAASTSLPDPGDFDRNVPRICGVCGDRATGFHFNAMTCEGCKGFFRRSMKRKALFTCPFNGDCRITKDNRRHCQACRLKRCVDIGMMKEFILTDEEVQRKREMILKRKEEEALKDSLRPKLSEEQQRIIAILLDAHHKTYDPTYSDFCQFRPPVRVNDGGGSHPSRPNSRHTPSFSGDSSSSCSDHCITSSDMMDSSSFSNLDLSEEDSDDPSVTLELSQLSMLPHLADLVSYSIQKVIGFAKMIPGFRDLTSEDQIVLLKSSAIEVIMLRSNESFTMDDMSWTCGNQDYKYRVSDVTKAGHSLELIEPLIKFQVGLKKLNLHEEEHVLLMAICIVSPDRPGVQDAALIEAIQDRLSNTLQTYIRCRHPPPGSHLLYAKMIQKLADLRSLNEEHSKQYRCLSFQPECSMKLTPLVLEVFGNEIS
# Chain of human Thyroid Receptor alpha (THRa1), THRA (gene 7067) (P10827 whole entry, looked up, the tested form may be a part): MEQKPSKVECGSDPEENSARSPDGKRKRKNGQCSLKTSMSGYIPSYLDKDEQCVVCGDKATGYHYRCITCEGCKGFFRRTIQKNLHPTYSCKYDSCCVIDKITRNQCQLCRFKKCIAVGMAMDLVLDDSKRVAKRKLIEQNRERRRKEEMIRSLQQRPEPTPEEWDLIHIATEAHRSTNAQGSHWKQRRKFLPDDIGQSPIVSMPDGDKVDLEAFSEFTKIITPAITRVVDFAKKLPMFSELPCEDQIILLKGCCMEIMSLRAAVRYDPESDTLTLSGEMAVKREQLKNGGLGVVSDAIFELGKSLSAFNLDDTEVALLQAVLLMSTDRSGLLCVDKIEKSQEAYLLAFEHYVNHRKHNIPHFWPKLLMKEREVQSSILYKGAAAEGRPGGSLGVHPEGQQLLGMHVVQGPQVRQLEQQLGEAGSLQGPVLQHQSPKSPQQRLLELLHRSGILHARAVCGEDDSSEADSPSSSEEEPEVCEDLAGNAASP
# Chain of E-selectin (Homo sapiens) (P16581 whole entry, looked up): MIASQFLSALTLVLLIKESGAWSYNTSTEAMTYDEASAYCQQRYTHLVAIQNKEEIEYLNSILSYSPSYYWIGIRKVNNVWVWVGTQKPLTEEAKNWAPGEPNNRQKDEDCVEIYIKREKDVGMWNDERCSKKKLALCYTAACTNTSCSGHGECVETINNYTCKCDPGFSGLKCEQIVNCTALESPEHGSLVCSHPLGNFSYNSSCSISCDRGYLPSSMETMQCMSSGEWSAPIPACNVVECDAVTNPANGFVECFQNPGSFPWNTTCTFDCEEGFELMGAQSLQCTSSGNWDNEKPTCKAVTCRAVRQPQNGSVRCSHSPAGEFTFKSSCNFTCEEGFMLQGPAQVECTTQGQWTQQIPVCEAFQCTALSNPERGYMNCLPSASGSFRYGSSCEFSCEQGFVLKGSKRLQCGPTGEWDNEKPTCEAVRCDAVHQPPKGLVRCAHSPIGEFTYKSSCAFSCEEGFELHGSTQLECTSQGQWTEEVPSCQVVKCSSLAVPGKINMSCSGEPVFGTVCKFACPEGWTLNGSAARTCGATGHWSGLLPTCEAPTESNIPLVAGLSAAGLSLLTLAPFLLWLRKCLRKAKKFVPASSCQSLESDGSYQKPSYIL
smiles,measurement,setting,value
Oc1ccc(/C=C/c2cc(O)cc(O)c2)cc1,outcome,[1],inactive
same,outcome,[2],inactive
same,outcome,[3],inactive
same,outcome,[4],inactive
same,outcome,[5],inactive
same,outcome,[6],inactive
same,AC50,[7],10.1 µM (active)
same,AC50,[8],20 µM (active)
same,AC50,[9],9.4 µM (active)
same,AC50,[10],20 µM (active)
same,outcome,[11],inactive
same,outcome,[12],inactive
same,outcome,[13],inactive
same,outcome,[14],inactive
same,outcome,[15],inactive
same,AC50,[16],20 µM (active)
same,outcome,[17],inactive
same,AC50,[18],20 µM (active)
same,outcome,[19],inactive
same,outcome,[20],inactive
CC1OC(=O)C(C)OC1=O (configuration not stated),outcome,[1],inactive
CCCCCCCCCCCCCc1ccccc1,outcome,[1],inactive
same,outcome,[2],inactive
same,outcome,[3],inactive
same,outcome,[4],inactive
same,outcome,[5],inactive
CCC1COC(=O)O1 (configuration not stated),outcome,[1],inactive
same,outcome,[2],inactive
same,outcome,[3],inactive
same,AC50,[4],70.1 µM (active)
same,outcome,[13],inactive
O=C(C=Cc1ccccc1)OCCc1ccccc1,outcome,[1],inactive
same,outcome,[2],inactive
same,outcome,[3],inactive
same,outcome,[4],inactive
same,outcome,[5],inactive
same,outcome,[13],inactive
CC1=C(O)C(=O)C(C)O1 (configuration not stated),outcome,[1],inactive
same,outcome,[2],inactive
same,outcome,[3],inactive
same,outcome,[4],inactive
C=CC(=O)OCCCCCCCCCC,outcome,[1],inactive
same,outcome,[2],inactive
same,outcome,[3],inactive
same,outcome,[4],inactive
same,outcome,[5],inactive
same,outcome,[13],inactive

# From PubChem BioAssay (EPA / NIEHS)
